For assay [1], the target named is Ferritin light chain (Equus caballus) (UniProt P02791). The assay can be described thus: qHTS Validation Assay for Identification of Novel General Anesthetics (AID 2323). Also: series mostly up to about 77 µM. In outline: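 Competitive displacement of profluorescent 1-aminoanthracene (1-AMA, 50% saturated solution in PBS) from 10 uM horse-spleen apoferritin. Compounds incubated 10 min at room temperature; fluorescence read at 380 nm excitation/535 nm emission, normalized to free 1-AMA and complex, fitted with four-parameter Hill equation.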

Assay [2] has as its target ATP-dependent DNA helicase Q1 (Homo sapiens) (UniProt P46063). The assay can be described thus: qHTS Validation Assay for Inhibitors of RecQ-Like Dna Helicase 1 (RECQ1) (AID 2353). The gist of the method: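 50 nM RECQ1T1 preincubated 15 min with compound in Tris pH 8.0 buffer with MgCl2, DTT, Tween-20 and 2.5 ug/ml poly(dI-dC); started with 200 nM TAMRA/BHQ-2 forked duplex and 2 mM ATP. Unwinding read as fluorescence (525/598 nm), two reads 2 h apart.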

Assay [3] concerns the target RecQ-like DNA helicase BLM (Homo sapiens) (UniProt P54132). The assay can be described thus: qHTS Validation Assay for Inhibitors of Bloom's syndrome helicase (BLM) (AID 2364). Also: potency is read from the fitted curve at half-maximal effect. The gist of the method:
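50 nM BLM preincubated 15 min at room temperature with compound in pH 8.0 Tris buffer containing 2.5 ug/ml poly(dI-dC); started with 200 nM TAMRA/BHQ-2 forked duplex and 2 mM ATP (final). Unwinding read as TAMRA fluorescence increase, two reads 2 h apart.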
A general note: qHTS replaces the single test concentration by a dilution series.

A short description of assay [4]: Cytometric Cell-Based qHTS for Inhibitors of the mTORC1 Signaling Pathway in MEF (Tsc2-/-, p53-/-) Cells (AID 2660).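 Also: Tsc2 and p53 null MEFs carrying empty vector with compound for 24 h; percent of cells above a phospho-rpS6 to PI ratio cutoff in each well; series mostly up to about 38 µM.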 The gist of the method: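 Percent of cells positive for normalized phospho-S6 staining is reported, with the cutoff set from rapamycin (7.5 nM) versus DMSO wells. Tsc2-/-, p53-/- MEFs received compound for 24 hrs.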
Assay [5] can be described thus: High Content Imaging Cell-Based qHTS for Inhibitors of the mTORC1 Signaling Pathway in MEF Cells (AID 2667). Also: potency is read from the fitted curve at half-maximal effect. In outline: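 WT MEFs (Tsc2-/-, p53-/- re-expressing Tsc2), in DMEM + 10% FBS, were treated with compound for 24 h at 37 C. Cells were then fixed and stained for phospho-rpS6 Ser235/236 with propidium iodide as cell count. Values are % positive cells, with thresholds set against rapamycin-treated cells.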

Assay [6] can be described thus: Validation screen for inhibitors of Lassa infection (AID 463096; calls by dose curve; also: potency is read from the fitted curve at half-maximal effect).
The target of assay [7] is Ubiquitin carboxyl-terminal hydrolase 2 (Homo sapiens) (UniProt O75604). Put plainly: qHTS Validation Assay for Inhibitors of Ubiquitin-specific Protease USP2a Using CHOP2 as the Reporter (AID 463106). Also: potency is read from the fitted curve at half-maximal effect. In outline:
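USP2 core (10 nM final) was preincubated with compound 30 min at RT in pH 8.0 Tris/CaCl2/beta-ME/CHAPS buffer. Ub-CHOP2 and reporter substrate (25 nM final each) were then added, with fluorescence (Ex 485/Em 531) read after 60 min. Data were normalized to NEM full inhibition and fitted to concentration-response curves.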

Assay [8] concerns the target DNA polymerase III PolC-type (Bacillus subtilis (strain 168)) (UniProt P13267). The assay can be described thus: qHTS Validation Assay for the Inhibitors of DNA Replication in Gram-Positive Bacteria (AID 485295). Also: potency is read from the fitted curve at half-maximal effect. In outline:
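Reconstituted B. subtilis holoenzyme (Pol III, beta clamp, SSB, primase) was preincubated with compound at room temperature, then given single-stranded circular M13Gori plus dNTPs and NTPs. EDTA-containing PicoGreen stopped the reaction, and dsDNA product was read by fluorescence.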

Assay [9] addresses Tumor susceptibility gene 101 protein (Homo sapiens) (UniProt Q99816). Put plainly: qHTS Validation Assay for Iinhibitors of HIV-1 Budding by Blocking the Interaction of PTAP/TSG101 (AID 485342; calls by dose curve). In outline: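 Tsg101 binding domain (10 uM final) in pH 7.5 HEPES/NaCl/Tween 20/EDTA/TCEP buffer was mixed with pin-transferred compounds, then FITC-labeled PTAP peptide (50 nM final) was added; after 20 min at r.t., fluorescence polarization was read.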

Assay [10] is described as follows: Validation screen for small molecules that induce DNA re-replication in MCF 10A normal breast cells (AID 463097). Also: nearly all actives have a fitted effect of over 60% in size. Also: potency is read from the fitted curve at half-maximal effect. The gist of the method: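 Readout: Hoechst nuclear fluorescence intensity, 405 ex / 500-530 em, by scanning plate imager; re-replication scored as increase in nuclei with elevated DNA content. Cells exposed to compound 48 hr, 37 C, 5% CO2 beforehand.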

Results filed as inconclusive are left out. Calls of active or inactive are those of the source. Unless noted, calls follow the shape of the dose curve; as a rule, active = well fitted curve in the direction sought with a large enough effect; inconclusive = small, poorly fitted or top-dose-only effect, or another doubt; inactive = no such curve, though single readings can be large; an effect the other way counts as inactive or inconclusive.

Chain of Ubiquitin carboxyl-terminal hydrolase 2 (Homo sapiens) (O75604 whole entry, looked up): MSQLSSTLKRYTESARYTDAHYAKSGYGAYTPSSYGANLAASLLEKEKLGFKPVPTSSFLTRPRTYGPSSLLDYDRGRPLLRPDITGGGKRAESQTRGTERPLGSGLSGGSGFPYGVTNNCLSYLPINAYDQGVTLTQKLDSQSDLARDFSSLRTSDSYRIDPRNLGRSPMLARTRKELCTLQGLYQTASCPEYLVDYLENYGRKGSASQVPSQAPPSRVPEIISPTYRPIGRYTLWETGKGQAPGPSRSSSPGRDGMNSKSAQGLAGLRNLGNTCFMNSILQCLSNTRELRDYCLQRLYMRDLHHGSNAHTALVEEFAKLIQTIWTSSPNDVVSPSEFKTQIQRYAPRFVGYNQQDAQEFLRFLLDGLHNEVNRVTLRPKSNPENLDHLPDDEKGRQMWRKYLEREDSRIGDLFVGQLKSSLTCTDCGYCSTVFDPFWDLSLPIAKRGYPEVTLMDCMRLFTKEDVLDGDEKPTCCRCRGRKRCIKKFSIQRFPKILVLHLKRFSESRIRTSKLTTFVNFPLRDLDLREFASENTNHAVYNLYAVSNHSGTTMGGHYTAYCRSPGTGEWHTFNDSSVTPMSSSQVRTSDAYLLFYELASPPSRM
Chain of Tumor susceptibility gene 101 protein (Homo sapiens) (Q99816 whole entry, looked up, the tested form may be a part): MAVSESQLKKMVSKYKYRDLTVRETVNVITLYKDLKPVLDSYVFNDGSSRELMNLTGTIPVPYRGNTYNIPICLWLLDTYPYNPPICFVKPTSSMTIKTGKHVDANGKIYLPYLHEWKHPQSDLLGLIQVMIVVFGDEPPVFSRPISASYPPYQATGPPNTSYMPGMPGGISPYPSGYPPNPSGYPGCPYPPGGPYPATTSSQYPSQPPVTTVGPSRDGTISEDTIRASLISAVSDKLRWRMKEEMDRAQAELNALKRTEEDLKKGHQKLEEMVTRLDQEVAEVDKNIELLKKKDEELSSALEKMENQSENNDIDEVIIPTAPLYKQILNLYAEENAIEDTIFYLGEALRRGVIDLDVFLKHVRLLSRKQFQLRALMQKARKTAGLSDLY
Chain of DNA polymerase III PolC-type (Bacillus subtilis (strain 168)) (P13267 whole entry, looked up): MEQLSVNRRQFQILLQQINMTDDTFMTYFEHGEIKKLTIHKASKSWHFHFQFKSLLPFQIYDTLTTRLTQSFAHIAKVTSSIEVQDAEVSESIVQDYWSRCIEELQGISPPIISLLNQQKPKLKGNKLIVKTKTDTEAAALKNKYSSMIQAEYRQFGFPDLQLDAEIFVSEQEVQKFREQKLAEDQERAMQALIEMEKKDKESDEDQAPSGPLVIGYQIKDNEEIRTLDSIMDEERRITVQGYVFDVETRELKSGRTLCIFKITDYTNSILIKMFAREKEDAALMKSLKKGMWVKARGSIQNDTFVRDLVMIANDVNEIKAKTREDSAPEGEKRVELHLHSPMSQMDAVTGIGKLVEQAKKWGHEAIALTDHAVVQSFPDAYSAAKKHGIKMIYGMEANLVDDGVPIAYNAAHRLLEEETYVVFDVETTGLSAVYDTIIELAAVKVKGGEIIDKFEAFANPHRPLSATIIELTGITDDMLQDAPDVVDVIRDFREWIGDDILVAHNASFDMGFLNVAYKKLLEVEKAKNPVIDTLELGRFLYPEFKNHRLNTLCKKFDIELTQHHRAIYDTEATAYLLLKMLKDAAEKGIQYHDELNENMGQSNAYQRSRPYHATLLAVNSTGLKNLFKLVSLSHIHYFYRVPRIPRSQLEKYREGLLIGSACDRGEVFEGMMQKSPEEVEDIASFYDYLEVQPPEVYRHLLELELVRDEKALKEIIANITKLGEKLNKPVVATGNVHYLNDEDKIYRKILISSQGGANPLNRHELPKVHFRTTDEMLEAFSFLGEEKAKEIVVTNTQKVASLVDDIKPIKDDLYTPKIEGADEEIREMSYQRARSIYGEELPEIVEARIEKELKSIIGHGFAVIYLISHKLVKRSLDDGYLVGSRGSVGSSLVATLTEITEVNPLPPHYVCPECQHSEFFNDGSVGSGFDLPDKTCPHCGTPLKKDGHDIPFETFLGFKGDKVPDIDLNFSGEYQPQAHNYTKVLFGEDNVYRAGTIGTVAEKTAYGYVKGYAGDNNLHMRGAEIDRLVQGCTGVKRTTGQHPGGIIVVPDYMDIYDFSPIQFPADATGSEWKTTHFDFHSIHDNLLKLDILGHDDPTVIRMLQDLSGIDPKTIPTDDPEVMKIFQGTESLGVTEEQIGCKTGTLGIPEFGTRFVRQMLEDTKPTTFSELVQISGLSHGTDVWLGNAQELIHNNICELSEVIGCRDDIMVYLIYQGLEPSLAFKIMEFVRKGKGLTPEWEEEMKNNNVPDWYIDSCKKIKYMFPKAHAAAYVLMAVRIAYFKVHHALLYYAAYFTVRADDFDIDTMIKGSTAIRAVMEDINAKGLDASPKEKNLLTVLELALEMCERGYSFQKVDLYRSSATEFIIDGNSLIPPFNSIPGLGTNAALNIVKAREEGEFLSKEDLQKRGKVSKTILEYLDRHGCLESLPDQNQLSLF
Chain of Ferritin light chain (Equus caballus) (P02791 2-175 limits assumed): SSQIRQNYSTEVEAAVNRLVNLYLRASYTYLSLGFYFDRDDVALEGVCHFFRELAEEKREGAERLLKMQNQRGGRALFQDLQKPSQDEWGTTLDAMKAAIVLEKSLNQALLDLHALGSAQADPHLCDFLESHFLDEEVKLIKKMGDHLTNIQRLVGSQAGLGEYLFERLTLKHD
Chain of ATP-dependent DNA helicase Q1 (Homo sapiens) (P46063 whole entry, looked up): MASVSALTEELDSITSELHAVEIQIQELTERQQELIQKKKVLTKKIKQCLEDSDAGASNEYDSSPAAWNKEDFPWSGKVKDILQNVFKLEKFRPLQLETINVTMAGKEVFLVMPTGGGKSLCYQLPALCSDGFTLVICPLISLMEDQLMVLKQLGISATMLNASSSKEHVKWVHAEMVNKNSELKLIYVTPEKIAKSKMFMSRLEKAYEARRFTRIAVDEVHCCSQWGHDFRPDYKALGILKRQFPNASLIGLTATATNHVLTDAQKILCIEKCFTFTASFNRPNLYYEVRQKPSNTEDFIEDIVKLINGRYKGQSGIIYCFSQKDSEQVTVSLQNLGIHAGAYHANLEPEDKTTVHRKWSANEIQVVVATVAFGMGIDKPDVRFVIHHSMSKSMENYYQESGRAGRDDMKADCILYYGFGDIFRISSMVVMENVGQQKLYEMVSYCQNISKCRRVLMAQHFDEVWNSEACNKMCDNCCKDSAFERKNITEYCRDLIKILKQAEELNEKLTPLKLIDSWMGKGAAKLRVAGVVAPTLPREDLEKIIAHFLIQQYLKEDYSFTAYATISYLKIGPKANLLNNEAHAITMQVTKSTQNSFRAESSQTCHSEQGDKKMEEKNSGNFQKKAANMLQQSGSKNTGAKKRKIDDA
Chain of RecQ-like DNA helicase BLM (Homo sapiens) (P54132 whole entry, looked up): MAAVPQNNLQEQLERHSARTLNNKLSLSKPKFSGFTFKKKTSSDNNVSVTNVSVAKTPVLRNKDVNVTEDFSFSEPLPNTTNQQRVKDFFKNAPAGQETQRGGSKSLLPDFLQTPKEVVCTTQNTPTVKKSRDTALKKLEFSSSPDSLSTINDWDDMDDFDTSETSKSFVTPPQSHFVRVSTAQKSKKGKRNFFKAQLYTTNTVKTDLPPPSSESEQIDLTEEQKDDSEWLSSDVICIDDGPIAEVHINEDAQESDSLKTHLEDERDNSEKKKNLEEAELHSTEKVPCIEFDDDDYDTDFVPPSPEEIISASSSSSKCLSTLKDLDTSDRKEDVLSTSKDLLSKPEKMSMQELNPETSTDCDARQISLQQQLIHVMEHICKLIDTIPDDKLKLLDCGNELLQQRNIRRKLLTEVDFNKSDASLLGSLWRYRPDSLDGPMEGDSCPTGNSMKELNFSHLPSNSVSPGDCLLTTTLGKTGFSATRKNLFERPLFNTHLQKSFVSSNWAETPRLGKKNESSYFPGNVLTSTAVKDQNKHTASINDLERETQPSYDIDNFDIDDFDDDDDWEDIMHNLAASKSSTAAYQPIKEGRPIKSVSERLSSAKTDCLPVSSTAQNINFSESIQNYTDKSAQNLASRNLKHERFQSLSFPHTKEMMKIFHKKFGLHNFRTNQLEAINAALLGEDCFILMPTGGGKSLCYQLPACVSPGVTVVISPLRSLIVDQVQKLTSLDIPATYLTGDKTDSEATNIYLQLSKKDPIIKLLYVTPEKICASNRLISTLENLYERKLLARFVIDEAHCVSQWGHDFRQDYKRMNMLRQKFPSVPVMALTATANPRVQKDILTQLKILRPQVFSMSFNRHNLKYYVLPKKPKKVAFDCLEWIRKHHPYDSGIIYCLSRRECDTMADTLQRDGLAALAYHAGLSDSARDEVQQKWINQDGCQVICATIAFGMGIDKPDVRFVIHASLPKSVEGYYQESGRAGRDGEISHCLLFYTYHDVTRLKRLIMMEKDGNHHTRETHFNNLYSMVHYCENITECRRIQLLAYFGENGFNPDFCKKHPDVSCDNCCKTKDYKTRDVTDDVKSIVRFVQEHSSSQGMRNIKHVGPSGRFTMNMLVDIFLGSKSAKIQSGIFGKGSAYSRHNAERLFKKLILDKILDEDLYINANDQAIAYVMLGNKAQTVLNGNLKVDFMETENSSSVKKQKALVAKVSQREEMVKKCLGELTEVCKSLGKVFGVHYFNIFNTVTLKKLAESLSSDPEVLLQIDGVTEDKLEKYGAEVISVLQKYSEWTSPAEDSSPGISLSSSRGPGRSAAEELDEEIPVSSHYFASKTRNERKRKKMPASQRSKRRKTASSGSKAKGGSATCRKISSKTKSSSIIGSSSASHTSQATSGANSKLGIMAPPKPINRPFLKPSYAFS

As for `O=c1[nH]c2ccccc2n1CCCN1CCC(n2c(=O)[nH]c3cc(Cl)ccc32)CC1`, the molecule was called inactive in [1], in assay [2], in assay [4] and in assay [9]. Also, the Potency result in assay [3], in assay [5], in [6], in assay [7] and in [8] was “inactive” throughout.

For `CC[N+](CC)(CC)CC`, the molecule was called inactive in assay [1] and in assay [2]. Further, the Potency result in [3], in assay [6] and in assay [10] was “inactive” each time.

Regarding `Cc1cccc(C)c1NC1=NCCCS1`, the outcome in [1], in assay [2], in assay [4] and in [9] was inactive. Also, the Potency result in assay [5], in assay [6], in [10], in assay [7] and in assay [8] was “inactive” throughout.

For the molecule `Cc1ccc(S(=O)(=O)N[C@@H](CCCCN)C(=O)CCl)cc1`, the molecule was classed as inactive in [1], in assay [2], in assay [4] and in assay [9]. Moreover, the Potency result in [3], in [5], in assay [6], in assay [10], in assay [7] and in assay [8] was “inactive” each time.

Regarding `Clc1cccc(N2CCNCC2)c1`, the molecule was classed as inactive in [1] and in [2]. Moreover, the Potency result in assay [6] and in assay [10] was “inactive” throughout.

On to `Cc1ncc(CNC(=O)N(CCCl)N=O)c(N)n1`, for which the outcome in assay [1], in assay [2], in assay [4] and in [9] was inactive. For the same molecule, the Potency result in [5], in assay [6], in assay [10], in assay [7] and in assay [8] was “inactive” throughout.

With `O=C1c2c(O)ccc(O)c2C(=O)c2c(NCCNCCO)ccc(NCCNCCO)c21`, the Potency in assay [6] is 0.282 µM (active).

For `CNC1(C)C2CCC(C2)C1(C)C` (centres undefined), the Potency result in assay [6] is “inactive”.

Consider `CCCN1CCC[C@@H]2Cc3[nH]ncc3C[C@H]21`, for which the molecule was classed as inactive in [4] and in assay [9]. Further, the Potency entry in [5], in assay [7] and in assay [8] was “inactive” in each case.

In the case of `COc1ccc(C(CN(C)C)C2(O)CCCCC2)cc1` (centres undefined), the call in assay [4] and in assay [9] was inactive. The Potency result in [5], in assay [7] and in assay [8] was “inactive” throughout.

For `NNCCc1ccccc1`, the Potency entry in assay [6] is “inactive”.

For the molecule `Cc1cc2c(C(C)C)c(O)c(O)c(C=O)c2c(O)c1-c1c(C)cc2c(C(C)C)c(O)c(O)c(C=O)c2c1O`, the Potency was 14.7 µM (active) in [5], 5.21 µM (active) in assay [7] and 10.6 µM (active) in [8].

Take `CC(O)(CS(=O)(=O)c1ccc(F)cc1)C(=O)Nc1ccc(C#N)c(C(F)(F)F)c1` (centres undefined): the result in assay [4] and in [9] was inactive. Moreover, the Potency entry in assay [5], in assay [7] and in [8] was “inactive” each time.

For the molecule `CCN(CC)CCCC(C)Nc1ccnc2cc(Cl)ccc12` (centres undefined), the Potency result in assay [6] was “inactive”.

In the case of `C[C@@H]1O[C@@H](O[C@H]2C[C@@H](O)[C@]3(CO)[C@H]4[C@H](O)C[C@]5(C)[C@@H](C6=CC(=O)OC6)CC[C@]5(O)[C@@H]4CC[C@]3(O)C2)[C@H](O)[C@H](O)[C@H]1O`, the call in [4] and in assay [9] was inactive. The Potency result in assay [5], in assay [7] and in [8] was “inactive” throughout.

Regarding `CC[C@@H](CO)NC(=O)[C@@H]1C=C2c3cccc4c3c(cn4C)C[C@H]2N(C)C1`, the result in assay [4] and in assay [9] was inactive. Moreover, the Potency result in assay [5] and in assay [7] was “inactive” throughout. For the same molecule, in [8], the Potency is 16.8 µM (active).

Consider `Cc1cnc(C(=O)NCCc2ccc(S(=O)(=O)NC(=O)NC3CCCCC3)cc2)cn1`, for which the Potency result in [6] is “inactive”.

On to `C[C@](N)(Cc1ccc(O)c(O)c1)C(=O)O`, for which the Potency entry in [6] is “inactive”.

On to `Cc1cccc(C)c1NC(=O)CN1CCCC1=O`, for which the call in assay [4] and in assay [9] was inactive. For the same molecule, the Potency result in assay [5], in assay [7] and in [8] was “inactive” in each case.

Take `CN(C)CC/C=C1\c2ccccc2COc2ccccc21`: the Potency result in assay [6] is “inactive”.

`N[C@@H]1CONC1=O`: the Potency entry in [6] was “inactive”.

As to `CN(C)CC[C@@H](c1ccc(Br)cc1)c1ccccn1`, the Potency entry in assay [6] is “inactive”.

`CC(=O)[C@H]1CC[C@H]2[C@@H]3CC[C@H]4C[C@](C)(O)CC[C@]4(C)[C@H]3CC[C@]12C`: the call in assay [4] and in [9] was inactive. Further, the Potency entry in [5], in assay [7] and in [8] was “inactive” in each case.

In the case of `CCCC(CCC)C(=O)O`, the Potency entry in [6] is “inactive”.

As to `CC[C@@H](CO)NC(=O)[C@@H]1C=C2c3cccc4[nH]cc(c34)C[C@H]2N(C)C1`, the molecule was classed as inactive in assay [4] and in assay [9]. Further, the Potency entry in assay [5] was “inactive”.

Regarding `NC(=O)OCC(COC(N)=O)c1ccccc1`, the Potency entry in assay [6] is “inactive”.

In the case of `O=C(C1CCCCC1)N1CC(=O)N2CCc3ccccc3C2C1` (centres undefined), the Potency result in assay [6] was “inactive”.

Regarding `CC(C)NCC(O)COc1cccc2[nH]ccc12` (centres undefined), the Potency result in [3] and in assay [6] was “inactive” throughout.

Consider `CC12CC3CC(C)(C1)CC(N)(C3)C2`, for which the Potency result in assay [3] and in [6] was “inactive” in each case.

For `CN(C)C(=O)C(CCN1CCC(O)(c2ccc(Cl)cc2)CC1)(c1ccccc1)c1ccccc1`, the Potency in assay [5] was 18.5 µM (active); in [6] it was 12.6 µM (active).

Consider `CC(C)=CCOc1c2occc2cc2ccc(=O)oc12`, for which the call in assay [4] and in assay [9] was inactive. The Potency entry in [5], in [7] and in assay [8] was “inactive” throughout.

For `Cc1cn[nH]c1`, in assay [6], the Potency result is “inactive”.

Take `Cc1nc2n(c(=O)c1CCN1CCC(c3noc4cc(F)ccc34)CC1)CCCC2`: the Potency entry in assay [6] is “inactive”.

As to `O=c1c(O)c(-c2ccc(O)c(O)c2)oc2cc(O)cc(O)c12`, the Potency in assay [3] is 28.2 µM (active); in assay [8], 10.6 µM (active). Also, in assay [6], the Potency result is “inactive”.

As for `CC(=O)N[C@@H](CS)C(=O)O`, in [6], the Potency entry was “inactive”.

As to `CN/C(=C\[N+](=O)[O-])NCCSCc1ccc(CN(C)C)o1`, the Potency result in assay [6] was “inactive”.

Turning to `CC(C)(C(=O)O)c1ccc(C(O)CCCN2CCC(C(O)(c3ccccc3)c3ccccc3)CC2)cc1` (centres undefined), the Potency result in assay [6] was “inactive”.

As for `COc1cc2c(c(OC)c1OC)-c1ccc(OC)c(=O)cc1[C@@H](NC(C)=O)CC2`, in assay [10], the Potency is 39.8 nM (active).

Source of the values: PubChem BioAssay (NCATS).
